Test results taken from PubChem BioAssay AID1903 (Southern Research Specialized Biocontainment Screening …, 2009).
Among all 310,000 compounds or so, about 1,200 (0.39%) were called active. How the calls were made is not given here. Not all results are given here. Potency and affinity values are given separately.

Target: Large T antigen (Simian virus 40) (UniProt P03070)
Test: SV40 large T antigen inhibitors, biochemical (AID 1903)
Conditions: SV40 large T antigen ATPase/helicase inhibition assay; at 20 µM; hits give high values

Sequence of Large T antigen (Simian virus 40) (P03070 whole entry, looked up): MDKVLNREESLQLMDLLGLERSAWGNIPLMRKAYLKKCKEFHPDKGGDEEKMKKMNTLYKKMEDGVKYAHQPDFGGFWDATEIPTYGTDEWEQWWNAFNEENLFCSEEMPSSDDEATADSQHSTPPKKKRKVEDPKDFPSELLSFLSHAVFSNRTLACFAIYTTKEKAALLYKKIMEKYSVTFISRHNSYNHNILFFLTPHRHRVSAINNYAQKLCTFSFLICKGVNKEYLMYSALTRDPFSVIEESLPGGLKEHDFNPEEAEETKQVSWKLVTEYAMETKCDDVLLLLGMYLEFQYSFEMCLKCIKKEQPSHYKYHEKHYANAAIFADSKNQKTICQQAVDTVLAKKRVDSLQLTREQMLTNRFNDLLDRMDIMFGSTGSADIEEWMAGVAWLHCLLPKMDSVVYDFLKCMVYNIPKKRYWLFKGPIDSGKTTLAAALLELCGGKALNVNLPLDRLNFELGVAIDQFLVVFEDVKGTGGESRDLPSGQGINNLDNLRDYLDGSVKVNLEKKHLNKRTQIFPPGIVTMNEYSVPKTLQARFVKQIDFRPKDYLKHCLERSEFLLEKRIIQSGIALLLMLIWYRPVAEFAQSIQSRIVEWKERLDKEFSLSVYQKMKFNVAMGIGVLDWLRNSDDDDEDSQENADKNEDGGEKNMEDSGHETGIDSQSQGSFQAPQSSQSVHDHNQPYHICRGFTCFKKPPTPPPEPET

inhibition, inactive:
COC(=O)c1ccccc1NC(=O)CSc1n[nH]c(C)n1 0.8%
Cc1ccc(Cl)cc1NC(=O)C(NS(=O)(=O)c1cccs1)c1ccccc1 (centres undefined) 3.94%
CC(C)C(NS(=O)(=O)c1ccc2c(c1)OCCCO2)C(=O)O (centres undefined) -3.36%
Nc1ccc2nc(-c3ccc(Cl)cc3)[nH]c2c1 28%
Nc1ccc2nc(-c3ccc(-c4nc5ccc(N)cc5[nH]4)cc3)[nH]c2c1 12.1%
Cc1ccc(-n2nc(C(=O)O)nc2-c2ccccc2)cc1 38%
Cc1cc(=O)nc2c3ccccc3n(CC(=O)NCCC3=CCCCC3)n12 2.66%
COc1ccc(S(=O)(=O)N2CCOC2CNC(=O)C(=O)NCCc2ccccc2)cc1C (centres undefined) 6.95%
O=C(O)c1ccc(N=Cc2c(O)ccc3ccccc23)cc1 6.09%
COc1cccc(/C=N/N2CCOCC2)c1O 3.29%
CN1CCN(CC(=O)N/N=C\c2c[nH]c3ccccc23)CC1 5.96%
O=[N+]([O-])c1ccc(N2CCOCC2)cc1NCc1ccccc1 5.38%
CN1CCN(/N=C/c2c3ccccc3c(Cl)c3ccccc23)CC1 1.67%
Cc1ccc(O)c(N=Cc2cc(Cc3ccccc3)cc([N+](=O)[O-])c2O)c1 15.2%
C=Cc1ccc(N=Cc2c(O)ccc3ccccc23)cc1 -18.3%
COc1cccc(C=Nc2ccc3c(c2)OCCO3)c1O 21.9%
Cc1c(C(=O)N2CCOCC2)c(S(=O)(=O)Nc2ccc(OC(F)(F)F)cc2)c(C)n1C 4.66%
CC(=O)c1c(C)[nH]c(C(=O)OC2CCCCC2=O)c1C (centres undefined) 6.27%
Cc1ccsc1C=Nc1c(C)n(C)n(-c2ccccc2)c1=O 4.72%
COCCNC(=O)C(c1ccco1)N(C(=O)Cn1nnc2ccccc21)c1ccccc1C (centres undefined) 2.93%
Cc1ccc(CN2CC(C(=O)N(C)CC(=O)Nc3cccc(F)c3)CC2=O)cc1 (centres undefined) 25.6%
CC(CC(=O)N(C)c1c(N)n(Cc2ccccc2)c(=O)[nH]c1=O)c1ccccc1 (centres undefined) 12.7%
COc1ccccc1CNc1nc(S(=O)(=O)c2ccccc2)c(Cl)s1 21.1%
O=C(NC1CCCCC1)C(c1ccco1)N(CCc1ccccc1)C(=O)C(F)(F)F (centres undefined) 9.43%
COC(=O)c1cccc(NC(=O)c2cnn(C)c2)c1 3.5%
Oc1cc(Br)ccc1C=Nc1ccc(N2CCCCC2)cc1 10.6%
Oc1c(Cl)cc(Cl)cc1C=Nc1ccc(N2CCOCC2)cc1 15.7%
Oc1c(Br)cc(Cl)cc1C=Nc1ccc(N2CCOCC2)cc1 17.2%
Cc1cc(Br)cc(C=Nc2ccc(N3CCOCC3)cc2)c1O 19.2%
CN(C)c1nc(N/N=C/c2c[nH]c3ccccc23)nc(N2CCOCC2)n1 27.1%
C(=N\Nc1nc(Nc2ccccc2)nc(N2CCOCC2)n1)/c1c[nH]c2ccccc12 5.43%
O=C1[C@H]2[C@@H](c3ccc(Cl)cc3)N3C(=O)N(c4cccc(Cl)c4)C(=O)[C@@]3(Cc3ccccc3)[C@H]2C(=O)N1C1CCCCC1 6.67%
Cc1ccc(S(=O)(=O)N2CCN(S(=O)(=O)c3ccc4c(c3)OCCO4)CC2)cc1 2.43%
O=C(C1CCN(C2CC(=O)N(c3ccc(F)cc3)C2=O)CC1)N1CCOCC1 (centres undefined) 6.36%
COc1ccccc1N1CCN(C(CNS(C)(=O)=O)c2cccnc2)CC1 (centres undefined) 10%
CCOC(=O)c1[nH]c(C)c(C(=O)N2CCN(c3ccc(F)cc3)CC2)c1C 27.5%
C/C(CC(=O)Nc1ccc2c(c1)OCCO2)=N\NC(=O)COc1cccc(C)c1 6.15%
O=C(COC(=O)[C@@H]1CCCN1S(=O)(=O)c1ccc(Cl)cc1)NC1CCS(=O)(=O)C1 (some centres undefined) 1.86%
CCOc1ccc(/C=N/NS(=O)(=O)c2ccc(C)cc2)cc1OC 12.6%
COC(=O)C1=C(C)Nc2[nH]c(=S)[nH]c(=O)c2C1c1ccc(O)cc1 (centres undefined) 26.6%
Cc1ccc(C2C3=C(CCCC3=O)Nc3[nH]c(=S)[nH]c(=O)c32)cc1 (centres undefined) 23.7%
COC1Cc2ccccc2N(C(N)=O)c2ccccc21 (centres undefined) 11.8%
NS(=O)(=O)c1ccc(CCNC(=O)CSc2nc3ccccc3c3nc(CCN4CCCCC4)nn23)cc1 1.71%
COc1ccc(C2=CC3=C(Br)C(=O)C(C)(OC(=O)c4cccs4)C(=O)C3=CO2)cc1 (centres undefined) 52.5%
COc1ccc(C2=CC3=C(Br)C(=O)C(C)(OC(=O)c4ccco4)C(=O)C3=CO2)cc1 (centres undefined) 50.8%
COc1ccc2oc(C)c(C(=O)NN)c2c1 28.3%
O=C(NC1CCS(=O)(=O)C1)Oc1ccc(Cl)cc1 (centres undefined) 9.05%
O=C(NC1CCS(=O)(=O)C1)Oc1ccccc1 (centres undefined) 6.71%
O=[N+]([O-])c1ccccc1-c1cc(-c2ccccc2O)n[nH]1 5.15%
O=[N+]([O-])c1ccccc1-c1cc(-c2cc(Cl)ccc2O)n[nH]1 19%
O=C(OCC(=O)N1CCN(c2ccccc2)CC1)c1cccs1 3.9%
O=C(CSc1ccc(-c2nc3ccccc3[nH]2)cn1)Nc1ccc2c(c1)OCCO2 3.79%
CCN(c1ccc(NC(=O)COC(=O)c2ccc(C)s2)cc1)C(C)C 29.8%
CCOC(=O)c1c(N)sc(N)c1C(=O)OCC 36.6%
CCOC(=O)c1c(C)[nH]sc1=S 15%
O=C(NC(=S)Nc1ccccc1[N+](=O)[O-])c1cncc(Br)c1 7.4%
CCOc1ccc(Br)cc1S(=O)(=O)Nc1ccc(C(=O)Nc2ccccc2OC)cc1 11.7%
O=[N+]([O-])c1ccc2c(c1Nc1ccccc1Cl)=NC1(CCCCC1)N=2 14.5%
CCN(CC)C(=O)C(=O)c1cccn1-c1ccc(C#N)cc1 12.2%
O=C(Nc1ccccc1)c1ccc(NCC2CCCO2)c([N+](=O)[O-])c1 (centres undefined) 16.3%
CC(NC(=O)Nc1ccccc1O)(C(F)(F)F)C(F)(F)F 10.1%
COc1ccc(NC(=O)NC(C)(C(F)(F)F)C(F)(F)F)cc1 1.34%
O=C(Nc1ccccc1N1CCN(C(=O)c2ccc(Cl)cc2)CC1)c1cccnc1 -3.62%
Cc1noc(C)c1CS(=O)(=O)c1ccc([N+](=O)[O-])cc1 4.7%
CC/C(=N\Nc1nncc2ccccc12)c1ccc(F)cc1 0.15%
O=C1CC(N2CCN(c3ccc(F)cc3)CC2)C(=O)N1Cc1cccs1 (centres undefined) 7.54%
O=C(c1ccncc1)c1ccc(N2CCN(C3CC(=O)N(Cc4cccs4)C3=O)CC2)cc1 (centres undefined) 4.51%
COc1cc2c(cc1NC(=O)CSc1ccc(Cl)cc1)oc1ccccc12 20.1%
Cc1ccc(C(=O)CSc2nnc(-c3cccnc3)n2N)cc1 13.6%
O=C(COC(=O)CCC(NC(=O)OCc1ccccc1)C(=O)OCC(=O)Nc1ccccc1)Nc1ccccc1 (centres undefined) 9.57%
O=C(O)/C=C/C(=O)Nc1ccc(-n2nccc2C(F)(F)F)cc1 22.7%
CC(/C=C1\SC(=S)N(NS(=O)(=O)c2ccccc2)C1=O)=C\c1ccccc1 28.2%
O=C(NN1C(=O)/C(=C/c2cccc(O)c2)SC1=S)c1ccccc1O 0.53%
O=C(NN1C(=O)/C(=C/c2ccc(O)cc2)SC1=S)c1ccccc1O 38%
O=C1/C(=C\c2ccc(Br)cc2)SC(=S)N1NS(=O)(=O)c1ccccc1 5.34%
CCCC1NC(=S)N(C2CCCCC2)C1=O (centres undefined) 1.78%
Cc1ccc(-c2cc3c(n2-c2ccc(C(=O)O)cc2)CCCC3=O)cc1 11%
Cc1ccc(-n2c(C)cc3c2CCCC3=O)cc1 17.7%
CCC(C)(C)n1nnnc1C(c1ccccc1F)N1CCC(C(N)=O)CC1 (centres undefined) 8.52%
O=C(COc1ccc(Cl)cc1)NCc1nnc(SCC(=O)NC2CCCC2)o1 14.1%
COc1ccc2cc(C(=O)N3CCN(c4ccccc4OC)CC3)[nH]c2c1 2.37%
Cc1ccc2[nH]c3ccccc3c(=O)c2c1 4.82%
O=c1c2ccccc2[nH]c2ccccc12 7.79%
Cc1ccc(C)c(OC(=O)c2cccnc2Cl)c1C 25.3%
CCOCCn1c(SCc2ccccc2)nc2c1c(=O)[nH]c(=O)n2C 16.9%
CCOC(=O)C1C(c2ccccc2)C(C(=O)OCC)S(=O)(=O)C(CCN(CC)CC)S1(=O)=O (centres undefined) 4.87%
COC(=O)Cc1nnc(SCC(=O)Nc2ccccc2)c2ccccc12 11.3%
COc1ccc(NC(=O)Cn2c3ccccc3c3nc4n(c(=O)c32)CCS4)cc1OC 10.1%
O=C(c1cc(-c2ccc(Cl)cc2)on1)N1CCOCC1 7.19%
Cc1nnsc1C(=O)Nc1ccc(Cl)cc1 3.36%
O=C(Nc1ccccc1)Nc1snnc1C(=O)Nc1cccc(O)c1 10.9%
O=C(c1nnsc1S(=O)(=O)c1ccc(Cl)cc1)N1CCOCC1 4.81%
Clc1cccc(NCc2nnc(SCc3ccc(Cl)cc3Cl)o2)c1 0.46%
COc1ccc(/C=N/NC(=O)c2ccccc2OC)cc1COc1ccccc1[N+](=O)[O-] 1.66%
